Compound activity: PubChem BioAssay, Broad Institute
aSyn UTR act: Activators via SNCA 5'UTR binding, MLPCN | activity score, % (tested at 7.5 µM), hits read low | 300,000 tested, 7.1% active | alpha-synuclein 5'UTR reporter, activators screen; in the data active = activity score below about -60%
* hit, by the source's call. Not all results are given here.

SMILES	aSyn UTR act
COc1ccccc1C(=O)Nc1nnc(C)s1	-211.3*
C/C(N)=C(/C#N)C(=O)CSc1nnnn1-c1ccc(C)cc1	-89.8*
CC(=O)c1sc(NC(=O)c2cccs2)nc1C	-98.5*
CC(/C=N/NC(=O)c1cccs1)=C\c1ccco1	-176.4*
O=C(/C=C/c1ccc(F)cc1)NCCC1=CCCCC1	-105.3*
NC(=O)CC1C(=O)N(c2ccccc2)C(=S)N1NC(=O)c1ccccc1 (stereo not drawn)	-72.5*
Cc1ccc(C(=O)Nc2ccccc2C(=O)Nc2ccccn2)cc1Cl	-70.4*
CCC(=O)NC(c1cccs1)c1cc(Cl)c2cccnc2c1O (stereo not drawn)	86.2
O=C(Nc1ccc(NC(=O)c2ccccc2Br)cc1)c1ccccc1	-84.5*
O=C(Cn1ccsc1=NC(=O)C(F)(F)F)c1ccccc1	-122.8*
Cn1cc(C(=O)Nc2ccc(Cl)c(Cl)c2)cn1	-84.6*
N/C(=N\OC(=O)c1cccc(Br)c1)c1ccc(Br)cc1	-95.8*
COc1ccc(C(=O)N/N=C/c2ccc(SC)cc2)cc1	-64.7*
Cc1ccccc1Cn1cc(NC(=O)c2nc3ncccn3n2)cn1	-94.7*
Cc1ccc(C2=NN(S(C)(=O)=O)C(c3ccc4c(c3)OCO4)C2)cc1 (stereo not drawn)	-265.1*
C/C(=N\NC(=O)c1nn(C)c(C)c1Br)c1cccc(NC(=O)c2ccoc2C)c1	-71.3*
Cc1cccc(-c2nsc(SCC(=O)Nc3ccc4c(c3)OCO4)n2)c1	-96.2*
CNc1ccccc(-c2ccc3ccccc3n2)c1=O	-140.5*
CCc1nnc(NC(=O)c2oc3cc(C)c(C)cc3c2C)s1	-102.0*
CCC(=O)Nc1cccc(-c2nnc(-c3ccccc3)o2)c1	-201.3*
Cc1ccc(F)cc1NCC(=O)Nc1ccc(Br)cc1	-145.6*
N#Cc1cnn(-c2ncnc3sc(-c4ccccc4)cc23)c1N	-65.1*
COc1cc2c(cc1OC)C(C)N(C(=O)c1cc(C)on1)CC2 (stereo not drawn)	97.1
CCCN1C(=O)S/C(=C\c2ccc(N3CCOCC3)o2)C1=O	-94.0*
O=C(Nc1ccc2c(c1)OCCO2)C(=S)NCc1ccccc1	-96.3*
SMILES	aSyn UTR act
Cc1cc(N2CCN(C)CC2)nc2ccc(NC(=S)NCCC(C)C)cc12	-85.8*
Cc1cc(C(=O)Nc2ccc(Cl)cc2)c(C)n1-c1ccccc1	86.6
N#C/C(=N\Nc1ccccc1)C(=N)N1CCCCC1	-77.7*
Cn1c(-c2ccc3c(c2)OCO3)cnc1NCc1ccccc1Cl	-94.5*
COc1cccc(NC(=O)c2ccc(C(=O)c3ccccc3)o2)c1	-147.3*
Cc1sc(NC(=O)CCCC(=O)O)c(C(N)=O)c1-c1ccccc1	51.8
CC1CCCC(C)N1CCCNC(=O)c1cc2c(s1)-c1ccccc1OC2 (stereo not drawn)	69.9
CCOC(=O)c1cccc(S(=O)(=O)N(CCO)Cc2cc3cc(OC)c(OC)cc3[nH]c2=O)c1	-71.6*
Cc1cccc(NCc2ccc(N(C)C)cc2)n1	-72.4*
COc1ccc(OCCOc2ccccc2[N+](=O)[O-])cc1	-152.9*
CC(=O)c1cccc(N=Nc2c(C)[nH]c3ccccc23)c1	-150.0*
CCCCCn1nc(C)c(/C=N/NC(=O)c2ccoc2C)c1C	-170.9*
CNS(=O)(=O)c1cccc(C(=O)Nc2cccc(Cl)c2)c1	-111.2*
COc1ccc(-c2ccc(CO)o2)cc1N	-81.9*
O=C(NC(=S)NCC1CCCO1)c1ccc(Br)o1 (stereo not drawn)	-108.4*
CN(C)S(=O)(=O)c1ccc(C(=O)Nc2nc(-c3cc4ccccc4o3)cs2)cc1	-136.9*
C/C(N)=C(/C#N)C(=O)CSc1nnc(Nc2cccc(C)c2)s1	-180.2*
O=C(Nc1cccc2ncccc12)c1cc([N+](=O)[O-])ccc1Cl	-61.9*
COc1cccc(NC(=O)N2CCCCCC2)c1	-88.1*
O=C(Oc1ccc(-c2cnc3ccccc3n2)cc1)c1ccco1	-80.8*
O=C(Nc1cccc(NC(=O)c2cc([N+](=O)[O-])ccc2Cl)n1)c1cc([N+](=O)[O-])ccc1Cl	48.4
Cc1ccc(N/N=C(\C#N)C(=N)N2CCCCC2)cc1	-91.2*
O=C(CCNc1ccccc1)c1ccc2c(c1)OCO2	-193.1*
COc1ccc(NC(=O)Nc2ccc(OC)cc2)cc1	-99.4*
Cc1ccc(C(=O)NCCSC(C)(C)C)cc1[N+](=O)[O-]	-118.9*
SMILES	aSyn UTR act
CCOC(=O)c1sc(N/N=C/c2cccc(C)c2)nc1C	-175.3*
Cc1nc(N2CCN(C(=O)c3ccco3)CC2)c2oc3ccccc3c2n1	-88.8*
CCC(=O)N1CCN(c2ccc(NC(=O)c3ccc([N+](=O)[O-])o3)cc2)CC1	60.7
CCOC(=O)c1cc2cc3ccccc3cc2[nH]1	-299.7*
COC(=O)c1sc(NC(=S)NC(=O)c2ccccc2Cl)nc1C	-145.9*
COC(=O)c1c(-c2ccc(Br)cc2)noc1N	-65.0*
COc1ccccc1NS(=O)(=O)c1cccc(NC(=O)c2cc3ccccc3oc2=O)c1	-113.9*
Cc1nc2ccc(N)cc2c(=O)n1Cc1ccc(Cl)cc1	-74.2*
O=C(N/N=C/C(Br)=C\c1ccccc1)c1cccs1	-318.5*
BrC(=C\c1ccccc1)/C=N/N1CCN(c2ccccc2)CC1	-65.3*
O=C(/C=C/Nc1ccc(Br)cc1F)c1ccco1	57.4
O=C(Nc1cccc(Cl)c1)Nc1ccc2c(c1)OCO2	-159.3*
COc1cccc(C(=O)Nc2cccc(C(C)=O)c2)c1	-114.0*
COc1ccccc1N=Nc1[nH]c2ccc(C)cc2c1O	-168.8*
Cc1nn2c3c(cnc2c1-c1ccccc1)C(=O)CCC3	-89.6*
Cc1cccc(-c2noc(CCc3ccccc3)n2)c1	-121.0*
O=C(Nc1nc(-c2nc3ccccc3s2)cs1)c1ccc(S(=O)(=O)N2CCOCC2)cc1	-75.2*
COc1cc(Cl)ccc1OCc1cc(C(=O)N2CCCC(OC)C2)no1 (stereo not drawn)	-147.5*
CCc1ccc(Nc2nnc(SCC(=O)NCCN3C(=O)CSC3=O)s2)cc1	-65.1*
COc1ccccc1C1C=C(c2ccccc2)Nc2nnnn21 (stereo not drawn)	-84.0*
COC(=O)c1ccc(NC(=O)c2ccccc2SC)cc1	-66.8*
Nc1ccc2nc(NC(=O)C3CCCCC3)sc2c1	-124.3*
CCN(CC)c1ccc(/C=N/NC(=O)Nc2nonc2N)cc1	-77.7*
O=C1N=C(N2CCCCC2)SC1=C1CCCC1	-81.1*
COCCCNc1oc(-c2ccccc2F)nc1C#N	-84.3*
SMILES	aSyn UTR act
CC(C)c1nc2oc3c(NCc4ccccn4)ncnc3c2c2c1COC(C)(C)C2	51.4
C[n+]1c2n(c3ccccc31)N=C(c1ccccc1)CS2	-67.9*
CCC(=O)Oc1ccc(-c2cnc3ccccc3n2)cc1	-99.3*
C/C(=N/O)c1cccc(N2Cc3ccccc3C2)c1	-73.9*
Cc1ccc(/C=C2\Sc3ccccc3C2=O)s1	-103.8*
COc1ccccc1C(=O)Nc1nc(-c2cccs2)c(NC(C)=O)s1	-128.0*
Clc1ccsc1-c1csc(-c2cccnc2)n1	-85.3*
O=C(N/N=C/c1cc2c(cc1Cl)OCO2)c1ccccn1	-91.5*
CC(C)(C)C(=O)N1CCN(c2nc3ccc(Cl)cc3s2)CC1	-237.1*
CCC(=O)Nc1ccc(-c2ccc(N3CCC(C)CC3)nn2)cc1	-95.5*
O=C(c1ccc(-c2ccccc2)cc1)N1CCN(c2ccccc2)CC1	-69.6*
O=C(N/N=C\c1cc(Br)cs1)C1COc2ccccc2O1 (stereo not drawn)	-126.5*
CNc1nc(-c2ccc3c(c2)CCN3C(=O)c2cccc(F)c2)cs1	-427.2*
CCc1nnc(NC(=O)/C=C/c2cccs2)s1	-160.3*
Cn1c2ccc(Br)cc2c2nnc(SCC(=O)O)nc21	62.0
CN1C(c2ccc(F)cc2)=CS/C1=C(/C#N)c1nnc(N2CCOCC2)n1-c1ccccc1	-73.7*
Cc1ccn2c(c1)nc(=S)n2C(=O)c1ccccc1	-99.8*
